Structures are written as SMILES.

The assay can be described thus: qHTS profiling of the MIPE4 collection as inhibitors of Plasmodium falciparum (HB3) proliferation (AID 743347). Particulars: P. falciparum HB3 in erythrocytes, SYBR Green DNA, 72 h; at 28.5 µM (top of the series) unless noted. An excerpt: Plasmodium falciparum is a virulent malarial parasite that kills 1-2 million people worldwide each year. Transmitted by mosquitoes, the sporozoite form of the parasite enters the blood stream to infect hepatocytes, where they become merozoites that infect red blood cells (erythrocytes). Within erythrocytes, merozoites begin a […] cycle of growth and division, after which the parasite is released to infect new red blood cells. Gametocytes, which form within erythrocytes as well, circulate in the bloodstream and are ingested by the mosquito, thereby completing the life cycle. To profile malarial isolates for differential chemical responses and to identify inhibitors of malarial growth, an assay that measures P. falciparum growth and replication within erythrocytes was employed. This assay uses a DNA binding fluorescent dye (SYBR Green) to detect parasite DNA following cell lysis. Because mature erythrocytes lack DNA, only Plasmodium-derived DNA is detected.
The SYBR Green viability assay was adapted from a method described previously (Plouffe et al., 2008). For screening 3 ul culture medium was dispensed into 1536 well black clear bottom plates (Aurora Biotechnologies) using a Multidrop Combi (Thermo Fisher Scientific Inc.), 23 nL compounds in DMSO were added by a pin tool (Kalypsys), and 5 ul of erythrocytes infected with P. falciparum (0.3% parasitemia, 2.5% hematocrit final concentration) were added. The plates were incubated at 37 C in a humidified incubator in 5% CO2 for 72 h, and 2 ul lysis buffer (20 mM Tris HCl, 10 mM EDTA, 0.16% saponin, 1.6% triton X, 10X SYBR Green I supplied as 10,000X […] by Invitrogen) was added to each well. The plates were mixed for 25 sec with gentle shaking and incubated overnight at room temperature in the dark. The following morning, fluorescence intensity at 485(14) nm excitation and 535(25) nm emission wavelengths was measured on an EnVision (Perkin Elmer) plate reader. Plate reads were normalized relative to the control inhibitor (0.29 uM artemisinin) and vehicle (DMSO) wells present on each plate and then corrected by an algorithm using vehicle-only control plates at the beginning and end of the compound plate stack.
Compound `Cc1cc(-c2ccc(CC(=O)Nc3ccc(-c4cccnc4)cc3)cc2)ccn1` showed a growth, % of control of 63.6%.
Consider `COCCNCCCn1c(C(=O)CF)c(-c2ccc(C)cc2)c2c(N)ncnc21`, for which the growth, % of control is 32.4%.
With `Cc1csc(NC(=O)c2sc3nc4c(c(C(F)(F)F)c3c2N)CCC4)n1` the figure was 78.3%; with `COc1cc(F)c(F)c(Nc2ccc(I)cc2F)c1NS(=O)(=O)C1(C[C@H](O)CO)CC1`, 17.2%.
With `CC(=O)Oc1ccccc1C(=O)O` the figure was 94.6%; with `NNCCc1ccccc1`, 96.6%.
As for `c1ccc([C@H]2CN3CCSC3=N2)cc1`, the figure is 95.1%.
On to `C#Cc1cccc(Nc2ncnc3cc(OCCOC)c(OCCOC)cc23)c1`, for which the growth, % of control amounted to 4.75%.
With `Nc1nc2ccc(OC(F)(F)F)cc2s1`, the growth, % of control is 7.48%.
With `N[C@@H]1CONC1=O` the figure was 650%; with `O=C(C1CC1)N1CC[C@@H](Cn2c(-c3ccc(-c4ccc5occc5c4)cc3)nc3cnccc32)C1`, 21.9%; with `NC(=O)C1CCCc2c1[nH]c1ccc(Cl)cc21` (stereo not given), 106%.
As for `NS(=O)(=O)c1cc2c(cc1Cl)NC=NS2(=O)=O`, the figure is 105%.
Consider `NC(=O)c1ccc(-c2nc(-c3ccc4c(c3)OCO4)c(-c3ccccn3)[nH]2)cc1`, for which the growth, % of control was determined as 18.7%.
In the case of `Nc1ccc(S(=O)(=O)Nc2ccnn2-c2ccccc2)cc1`, the growth, % of control turned out to be 94.4%.
`NC(=O)c1ccc(-c2nc(-c3ccc4c(c3)OCCO4)c(-c3ccccn3)[nH]2)cc1`: the growth, % of control came to 12.9%.
As for `CC1(C)SCCN(S(=O)(=O)c2ccc(OCC#CCO)cc2)[C@@H]1C(=O)NO`, the figure is 112%; as for `CC(C)C[C@H](NC(=O)[C@@H](O)[C@H](N)Cc1ccccc1)C(=O)O`, 6.17%; as for `O=C(O)[C@@H](c1ccc(OCc2ccc3ccccc3n2)cc1)C1CCCC1`, 84.3%.
As for `CCCS(=O)(=O)Nc1ccc(F)c(C(=O)c2c[nH]c3ncc(Cl)cc23)c1F`, the figure is 71.8%; as for `COc1ccc(C2=N[C@H](c3ccc(Cl)cc3)[C@H](c3ccc(Cl)cc3)N2C(=O)N2CCNC(=O)C2)c(OC(C)C)c1`, 12.4%; as for `COc1ccc(CC2=NN3C([C@@H](CCc4ccccc4)[C@@H](C)O)=NC(C)C3C(=O)N2)cc1OC` (stereo not given in full), 82%.
As to `Cc1cc(C=c2sc3nc4ccccc4n3c2=O)c(C)n1-c1ccccc1`, the growth, % of control was 424%.
As to `CN(C(=O)c1ccc(F)cc1C(F)(F)F)C1CCN(c2nnc(-c3ccnn3C)c3ccccc23)CC1`, the growth, % of control was 21.1%.
On to `CCc1cncnc1N1CCN(Cc2nc3ccc(C(F)(F)F)cc3[nH]2)CC1`, for which the growth, % of control is 15.6%.
As for `NCCc1ccc(O)c(O)c1`, the figure is 53.9%; as for `COCC(=O)NCC=Cc1ccc2ncnc(Nc3ccc(Oc4ccc(C)nc4)c(C)c3)c2c1`, 9.14%.
Consider `CCOc1cc(C(=O)Nc2ccc(Cl)c(-c3nc4ccccc4[nH]3)c2)cc(OCC)c1OCC`, for which the growth, % of control was found to be 7.25%.
The compound `Cc1cccc(-c2nn(C(=S)Nc3ccccc3)cc2-c2ccnc3ccccc23)n1` displayed a growth, % of control of 99.5%.
With `CC(C[N+](C)(C)C)OC(N)=O` (stereo not given), the growth, % of control came out at 69.1%.
`COc1ccc2nc(S(=O)Cc3ncc(C)c(OC)c3C)[nH]c2c1` (stereo not given) displayed a growth, % of control of 84.6%.
Compound `CC[C@@H](C)[C@H](NC(=O)[C@H](CC1CCCCC1)NC(=O)c1ccno1)C(=O)N1CCC2(CCc3ccccc32)CC1` registered a growth, % of control of 5.03%.
Consider `Cc1[nH]c(=O)c(C#N)cc1-c1ccncc1`, for which the growth, % of control amounted to 9.94%.
Consider `Cn1cnc2c(F)c(Nc3ccc(Br)cc3Cl)c(C(=O)NOCCO)cc21`, for which the growth, % of control is 97.3%.
In turn, `OC(CCN1CCCCC1)(c1ccccc1)C1CC2C=CC1C2` (stereo not given) registered a growth, % of control of 35.8%.
For `N#Cc1ccc(C(c2ccc(C#N)cc2)n2cncn2)cc1`, the growth, % of control was found to be 101%.
For the compound `CC(c1cc2ccccc2s1)N(O)C(N)=O` (stereo not given), the growth, % of control is 101%.
The compound `C1COC(NC(C2CC2)C2CC2)=N1` gave a growth, % of control of 82.6%.
For the compound `CCCS(=O)(=O)Nc1ccc(F)c(C(=O)c2c[nH]c3ncc(-c4ccc(Cl)cc4)cc23)c1F`, the growth, % of control stood at 15.2%.
`CCN(CC)CCCC(C)Nc1nc(C)cc(Nc2ccc3nc(C)cc(N)c3c2)n1` (stereo not given): the growth, % of control worked out at 20%.

(Values after PubChem BioAssay (NCATS).)
